CHX counter: counter-screen for Shiga toxin inhibitors: cycloheximide protein synthesis inhibition. cell reporter, cycloheximide protein synthesis inhibition counterscreen. max response, %. 300,000 tested, 12% active; in the data active means max response mostly above about 13%, no sharp cut-off; inactive means mostly below about 14%; further: read at 38.3 µM for the half of the compounds with a filed dose; 0% is about no effect
Pf growth 48h: inhibits P. falciparum growth in the first generation, 48 h | P. falciparum luciferase growth in erythrocytes, 48 h | Potency, µM (top dose mostly 28.7 µM), for inactives: at the top dose activity change, negative = inhibition, actives largely listed as inhibitors | 310,000 tested, 5.9% active | AID 504832; further: potency means the concentration at half of the fitted maximal effect; on the % scale 0 is the no-effect control and ±100 the full control effect
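First compound was added to culture medium, then infected red cells at 0.1% parasitemia and 2% hematocrit (final). After incubation at 37 C under 5% CO2, luciferase detection reagent was dispensed and light output recorded.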
NS1 function inh: influenza NS1 inhibition; AID 2326; 270,000 tested, 0.4% active; Potency, µM (titrated, usually from 46.1 µM), without a hit: top-dose activity, positive = more growth; calls by dose curve; further: potency means the concentration at half of the fitted maximal effect; actives are rising curves; nearly all actives have a fitted effect of over 50% in size
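In this qHTS, NS1 from influenza A is expressed in budding yeast, where it slows growth. Cells are switched from glucose to 2% galactose medium (pH 6.0, -URA), treated with compound, and growth recovery is read at OD600.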
Pf growth 96h: P. falciparum growth inhibition at 96 hours; P. falciparum luciferase reporter growth, 96 h; AID 504834; 320,000 tested, 6.9% active; Potency, µM (series often up to 28.7 µM), without a hit: at the highest dose activity change, negative = inhibition, most hits filed as inhibitors; further: potency means the concentration at half of the fitted maximal effect; on the % scale 0 is the no-effect control and ±100 the full control effect
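Parasite growth measured via integrated firefly luciferase reporter in P. falciparum. Infected erythrocytes at 2% hematocrit, 0.05% parasitemia final were treated 96 hours at 37 C under 5% CO2, and luminescence was read.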
Shiga toxin inh: inhibitors of Shiga toxin in Vero cells; 290,000 tested, 9.2% active; inhibition, % at 38.7 µM; Vero cells, Shiga toxin protein synthesis inhibition reporter; in the data active means inhibition mostly above about 28%, no sharp cut-off; inactive means mostly below about 43%; further: 0% is about no effect
Numbers without * were called inactive; [ ] = another dose, or the depositor's remark. Compounds with a hit are over-represented: about 21% of the library has one in this group of screens. Unless noted, the call rests on the fitted dose curve; in most records, active means well fitted inhibition curve with a large enough effect; inconclusive means small, poorly fitted or top-dose-only effect, or another doubt; inactive means no such curve, though single readings can be large or run the other way.

Results for CCOC(=O)C1=C(C)OC(N)=C(C#N)C1c1cc(C)sc1C (stereo not drawn) ?
CHX counter: -3; Pf growth 48h: -17%; NS1 function inh: 3%; Pf growth 96h: 4%; Shiga toxin inh: 9

How did COc1ccc(C(=O)Nc2cnn(Cc3c(F)cccc3Cl)c2)cc1OC do in these assays?
CHX counter: 12*; Pf growth 48h: inconclusive; NS1 function inh: -12%; Pf growth 96h: inconclusive; Shiga toxin inh: 20

What do the screens show for `O=C(N/N=C\C=C\c1ccc2c(c1)OCO2)c1cccnc1`?
CHX counter: 18*; Pf growth 48h: 8%; NS1 function inh: 10%; Pf growth 96h: inconclusive; Shiga toxin inh: 78*

How did Cc1cc(C(=O)NCCC2=CCCCC2)ccc1[N+](=O)[O-] do in these assays?
CHX counter: 49*; Pf growth 48h: 63%; NS1 function inh: -34%; Pf growth 96h: 43%; Shiga toxin inh: 96*

What do the screens show for `CCOC(=O)COc1ccc(Oc2nc(C)cc(OC)n2)nn1`?
CHX counter: 1; Pf growth 48h: 21%; NS1 function inh: 23%; Pf growth 96h: 5%; Shiga toxin inh: -8

Results for CCC(C)c1ccc(NC(=S)NCCn2cc(Br)cn2)cc1 (stereo not drawn) ?
CHX counter: -1; Pf growth 48h: inconclusive; Pf growth 96h: inconclusive; Shiga toxin inh: 13

How did O=C(NCc1ccccc1)c1cc(-c2ccco2)on1 do in these assays?
CHX counter: 34*; Pf growth 48h: 70%; NS1 function inh: -5%; Pf growth 96h: 0%; Shiga toxin inh: 65*

How did CCOC(CNC(=O)CN1C(=O)COc2ccc(S(=O)(=O)N3CCOCC3)cc21)OCC do in these assays?
CHX counter: -4; Pf growth 48h: 20%; NS1 function inh: 4%; Pf growth 96h: -1%; Shiga toxin inh: -6

What do the screens show for `CC(=O)Nc1ccc(N2Cc3ccccc3C2)cc1`?
CHX counter: 10; Pf growth 48h: 65%; NS1 function inh: inconclusive; Pf growth 96h: inconclusive; Shiga toxin inh: 13

How did CC1CN(CCCCOc2ccc(Cl)c3ccccc23)CC(C)O1 (stereo not drawn) do in these assays?
CHX counter: 3; Pf growth 48h: inconclusive; NS1 function inh: -19%; Pf growth 96h: -27%; Shiga toxin inh: 4

Results for COc1ccc(-c2cc(=NCCC(=O)O)c3cc(C)ccc3o2)cc1 ?
CHX counter: 36*; Pf growth 48h: inactive; Pf growth 96h: inconclusive; Shiga toxin inh: 148*

Results for CC(C)NC(=O)COC(=O)CNC(=O)c1cc(Cl)cc([N+](=O)[O-])c1 ?
CHX counter: -5; Pf growth 48h: 6%; NS1 function inh: -1%; Pf growth 96h: 0%; Shiga toxin inh: -16

What do the screens show for `COC(=O)CSc1ncnc2c1sc1nc3c(cc12)COC(C)(C)C3`?
CHX counter: 6; Pf growth 48h: 81%; NS1 function inh: 0%; Pf growth 96h: inconclusive; Shiga toxin inh: -3

Results for Cc1ccc(NC(=O)Cc2ccc(Cl)cc2)cc1S(=O)(=O)N1CCCCCC1 ?
Pf growth 48h: 13µM*; Pf growth 96h: inconclusive

Results for Cc1nc(C#N)c(NCc2ccc3c(c2)OCO3)o1 ?
CHX counter: -2; Pf growth 48h: 27%; NS1 function inh: -3%; Shiga toxin inh: -4

How did Cn1cccc1C(=O)NC1CCCCCC1 do in these assays?
Pf growth 48h: 321%; Pf growth 96h: 244%

Results for Cc1ccc2cc(C(c3nnnn3C3CCCC3)N(Cc3cccnc3)Cc3ccco3)c(=O)[nH]c2c1 (stereo not drawn) ?
CHX counter: 0; Pf growth 48h: 13µM*; NS1 function inh: -14%; Pf growth 96h: -22%; Shiga toxin inh: 22

What do the screens show for `CC(C)CNC(=O)CCCc1ccccc1`?
CHX counter: 43*; NS1 function inh: -9%; Pf growth 96h: 66%; Shiga toxin inh: 35*

Results for NS(=O)(=O)c1ccc(CCNC(=O)CN2CCN(Cc3cccc4ccccc34)CC2)cc1 ?
CHX counter: -3; Pf growth 48h: -3%; NS1 function inh: 11%; Pf growth 96h: -21%; Shiga toxin inh: 3

Results for C=CCN(c1ccccc1OC)S(=O)(=O)c1ccc(Cl)c(C(=O)Nc2ccc(N3CCOCC3)cc2)c1 ?
CHX counter: 11; Pf growth 48h: 5.9µM*; Pf growth 96h: 4.1µM*; Shiga toxin inh: 12

How did COc1ccc(OC2C(=O)N(Cc3ccc4c(c3)OCO4)C2c2sccc2C)cc1 (stereo not drawn) do in these assays?
CHX counter: -1; Pf growth 48h: inconclusive; NS1 function inh: 4%; Pf growth 96h: 4.1µM*; Shiga toxin inh: -25

Results for CCOc1ccccc1NC(=O)c1sc2ncn(CC(=O)N3CCOCC3)c(=O)c2c1C ?
CHX counter: 1; Pf growth 48h: 8%; NS1 function inh: -3%; Pf growth 96h: 6%; Shiga toxin inh: -5

Results for CC(=O)Nc1ccc(NC(=O)CSc2ccc(-c3ccco3)nn2)cc1 ?
CHX counter: -2; Pf growth 48h: 3%; NS1 function inh: 4%; Pf growth 96h: -53%[1.15 µM]; Shiga toxin inh: 8

What do the screens show for `Cc1nc(NC(=O)CSc2nnc(-c3ccccc3)c(-c3ccccc3)n2)c(Cl)cc1Cl`?
CHX counter: -2; Pf growth 48h: 9%; NS1 function inh: 8%; Pf growth 96h: inconclusive; Shiga toxin inh: -11

How did COc1ccc(C(=O)N2c3ccccc3C(=O)OC2c2ccc3c(c2)OCO3)cc1 (stereo not drawn) do in these assays?
CHX counter: 20*; Pf growth 48h: 55%; NS1 function inh: -57%; Shiga toxin inh: 28

What do the screens show for `CC(=O)Nc1cc(C(=O)N2CCCC2)ccc1S(=O)(=O)c1ccc(C)cc1`?
CHX counter: -2; Pf growth 48h: 15%; NS1 function inh: 1%; Pf growth 96h: 1.2µM*; Shiga toxin inh: -6

What do the screens show for `Cc1ccc(S(=O)(=O)NCCC(=O)NCC(c2cccs2)N2CCOCC2)cc1` (stereo not drawn)?
Pf growth 48h: -3%; Pf growth 96h: -1%

Results for N#Cc1ccc(NC(=O)CSc2nc3[nH]c(=O)cc(O)c3s2)cc1 ?
Pf growth 48h: inconclusive; Pf growth 96h: 1.5µM*

How did CCOc1cc2[nH]c(=S)n(CCCOC)c(=O)c2cc1OCC do in these assays?
CHX counter: -2; Pf growth 48h: -8%; NS1 function inh: -3%; Pf growth 96h: 6.6µM*; Shiga toxin inh: -11

What do the screens show for `O=C(O)c1cccc(NC(=O)c2cc(NC(=O)c3ccccc3)cc(NC(=O)c3ccccc3)c2)c1`?
CHX counter: -5; Pf growth 48h: 40%; NS1 function inh: 30%; Pf growth 96h: 8.3µM*; Shiga toxin inh: -11

How did COC(=O)C1=C(NC(=O)C2CCCCC2)CCS1 do in these assays?
CHX counter: -4; Pf growth 48h: inconclusive; NS1 function inh: -8%; Pf growth 96h: -100%; Shiga toxin inh: -9

How did Cc1cc(C(=O)CSc2nc3ccccc3o2)c(C)n1CC1CCCO1 (stereo not drawn) do in these assays?
CHX counter: 67*; NS1 function inh: -7%; Pf growth 96h: 133%; Shiga toxin inh: 78*

What do the screens show for `CCN(CC(=O)Nc1c(F)cccc1F)C(=O)C1=COCCO1`?
Pf growth 48h: -8%; Pf growth 96h: 34%
